Several values for one entry are separate records, joined by “and”; a condition that tells them apart may be missing. Equal values may be shown once. Results filed as inconclusive are left out. Unmarked numbers belong to inactive results. Activity calls are given as the source filed them. Calls come from the whole dose curve.
assay: qHTS assay to identify small molecule agonists of the NFkB signaling pathway - cell viability counter screen (AID 1159515); conditions: NFkB-bla ME-180 viability, CellTiter-Glo luminescence, 5 h; series mostly up to 61 µM; activity, negative = cytotoxic: at the top concentration; note: nearly all actives have a fitted effect of over 55% in size
From the text: National Center for Advancing Translational Sciences [NCATS]
NIH Chemical Genomics Center [NCGC]
U.S. Environmental Protection Agency [EPA]
National Institutes of Environmental Health Sciences [NIEHS]
National Toxicology Program [NTP]
U.S. Food and Drug Administration [FDA]
Transcription factors and their stimulated target gene expression play pivotal roles across many cellular processes including responses to environmental stimuli. Proper regulation of associated pathways is critical to maintain cell health and function. Constitutive activation of transcription factor pathways has been implicated in tumors as it may block cellular functions such as apoptosis and lead to invasion and metastasis. One important transcription factor that stimulates gene expression in response to cytokines, UV radiation, and other stimuli is nuclear factor-kappa B (NFkB). To measure activation of the NFkB pathway, the CellSensor NFkB-bla ME-180 cell line (Life Technologies, Carlsbad, CA) that stably expresses beta-lactamase reporter gene under the regulation of a NF-kB response element was used. This assay allows measurement of the NFkB pathway activity induced by compounds in a ME-180 cell line. This system quantitates NF-kB activity using a FRET-based assay system where beta-lactamase expression disrupts FRET, allowing for fluorescent measurement of activity. This cell line has been used to screen the Tox21 10K compound library and to identify compounds that induce the NFkB pathway activity. The cytotoxicity of the Tox21 compound library against the NFkB-bla ME-180 cell line was tested in parallel by measuring cell viability using the CellTiter-Glo assay in the same wells.
Tox21 Assay Protocol Summary:
NFkB-bla ME-180 cells were dispensed at 2,000 cells/6 uL of assay medium per well into black wall/clear-bottom 1536-well plates using a Multidrop Combi (ThermoFisher Scientific, Waltham, MA) dispenser. After the assay plates were incubated at 37 C and 5% CO2 for an overnight, 23 nL of compounds dissolved in DMSO, positive controls or DMSO only was transferred to the assay plate by a Pintool station (Kalypsys, San Diego, CA). The assay plates were incubated at 37 C and 5% CO2 for 5 hr. One uL of LiveBLAzer B/G FRET substrate (Life Technologies) was added using a Flying Reagent Dispenser (Aurora Discovery, San Diego, CA) and the plates were incubated at room temperature for 1.5 hr. Fluorescence intensity (405 nm excitation, 460 nm and 530 nm emissions) was measured using an Envision plate reader (PerkinElmer, Shelton, CT). For cytotoxicity, 3 ul/well of CellTiter-Glo reagent was added into the assay plates using an FRD. After 30 min incubation at room temperature, the luminescence intensity was measured using a ViewLux plate reader (PerkinElmer).
% is set by controls: 0 for no effect and ±100 for the full control effect; potency is the fitted concentration of half-maximal effect.

Question: With `Cc1c(O)cccc1C(=O)N[C@@H](CSc1ccccc1)[C@H](O)CN1C[C@H]2CCCC[C@H]2C[C@H]1C(=O)NC(C)(C)C` as the molecule, how does the Potency read?
Answer: Its Potency is “inactive”.

Question: Which “activity, negative = cytotoxic” value does the source give for `CC(=O)CC(C)=O` here?
Answer: The value was 0.276% [at 78.8 µM].

Question: Which Potency does the source give for `CCn1c2ccccc2c2cc(N)ccc21` here?
Answer: The Potency was “inactive”.

Question: Which “activity, negative = cytotoxic” value does the source give for `O=C(O)Cn1cnnn1` here?
Answer: The value was 8.76%.

Question: Which “activity, negative = cytotoxic” value does the source give for `O=C(Cl)c1cccc(C(=O)Cl)c1` here?
Answer: Its value is -3.29%.

Question: For `CC(C)(C)c1ccc(O)c(C(C)(C)C)c1`, which Potency is on record?
Answer: The Potency was 48.8 µM (active) and 49 µM (active).

Question: For `COc1cc(C(=S)N2CCOCC2)ccc1O`, which “activity, negative = cytotoxic” value is on record?
Answer: The value was -6.38%.

Question: For `NC(Cc1ccc(Cl)cc1)C(=O)O` (stereo not given), which activity, negative = cytotoxic is on record?
Answer: The activity, negative = cytotoxic was 8.56% [at 0.628 µM].

Question: With `Cc1cc(C(C)(C)C)c(O)c(C(C)(C)C)c1` as the molecule, how does the “activity, negative = cytotoxic” value read?
Answer: Its value is -30.5%.

Question: For `O=C(O)c1cccc(C(=O)O)c1`, which “activity, negative = cytotoxic” value is on record?
Answer: The value was -1.92%.

Question: Which “activity, negative = cytotoxic” value does the source give for `C/C=C/c1ccc(OCC)c(O)c1` here?
Answer: Its value is 7.3%.

Question: Which “activity, negative = cytotoxic” value does the source give for `CCC(=O)/C=C/C1C(C)=CCCC1(C)C` (stereo not given) here?
Answer: Its value is 11.9%.

Question: Which Potency does the source give for `CC(COc1ccccc1)N(CCCl)Cc1ccccc1` (stereo not given) here?
Answer: Its Potency is “inactive”.

Question: Which Potency does the source give for `Oc1c(Cl)cc(Cl)c(Cl)c1Cc1c(O)c(Cl)cc(Cl)c1Cl` here?
Answer: Its Potency is 34.6 µM (active) and 43.6 µM (active).

Question: For `c1ccc2n[nH]nc2c1`, which “activity, negative = cytotoxic” value is on record?
Answer: Its value is 2.78%.

Question: With `CCOc1ccccc1C(N)=O` as the molecule, how does the “activity, negative = cytotoxic” value read?
Answer: Its value is 9.97%.

Question: With `CC(=O)C1=C(C)[C@@H]2C[C@@]3(C1)[C@H](C)CC[C@H]3C2(C)C` as the molecule, how does the Potency read?
Answer: The Potency was “inactive”.

Question: With `NC(=Nc1ccccc1)Nc1ccccc1` as the molecule, how does the Potency read?
Answer: Its Potency is “inactive”.

Question: For `CCCCCCCCCCCCCCCCCl`, which “activity, negative = cytotoxic” value is on record?
Answer: Its value is 15.8% [at 28.5 µM].

Question: Which “activity, negative = cytotoxic” value does the source give for `C=C(C)C(=O)O` here?
Answer: Its value is 5.85%.

Question: For `NNCCc1ccccc1`, which “activity, negative = cytotoxic” value is on record?
Answer: Its value is 0.329%.

Question: Which Potency does the source give for `c1ccc2cc3c(ccc4ccccc43)cc2c1` here?
Answer: The Potency was “inactive”.

Question: With `Nc1cc(Cl)c(-c2cc(Cl)c(N)cc2Cl)cc1Cl` as the molecule, how does the Potency read?
Answer: The Potency was 48.9 µM (active) and 54.9 µM (active).

Question: For `NC12CC3CC(CC(C3)C1)C2`, which “activity, negative = cytotoxic” value is on record?
Answer: The value was 12.4%.

Question: For `O=C(Oc1ccccc1)c1ccccc1O`, which “activity, negative = cytotoxic” value is on record?
Answer: The value was 3.97%.

Question: Which “activity, negative = cytotoxic” value does the source give for `CC1COc2c(N3CCN(C)CC3)c(F)cc3c(=O)c(C(=O)O)cn1c23` (stereo not given) here?
Answer: Its value is 2.72%.

Question: Which “activity, negative = cytotoxic” value does the source give for `OCCOCCN1CCN(C(c2ccccc2)c2ccc(Cl)cc2)CC1` (stereo not given) here?
Answer: The value was -23.4%.

Question: With `O=C(Nc1ccccc1SSc1ccccc1NC(=O)c1ccccc1)c1ccccc1` as the molecule, how does the Potency read?
Answer: Its Potency is “inactive”.

Question: Which “activity, negative = cytotoxic” value does the source give for `C=CC(=O)OCCCCCCOC(=O)C=C` here?
Answer: The value was -6.05%.

Question: For `CC(=O)CC(=O)Nc1ccc2[nH]c(=O)[nH]c2c1`, which “activity, negative = cytotoxic” value is on record?
Answer: The value was 11.6%.

Question: For `CC(=O)OCC1=C(C(=O)O)N2C(=O)[C@@H](NC(=O)Cc3cccs3)[C@H]2SC1`, which “activity, negative = cytotoxic” value is on record?
Answer: The value was 5.17%.

Question: With `CC[C@]1(O)C[C@@H]2CN(CCc3c([nH]c4ccccc34)[C@@](C(=O)OC)(c3cc4c(cc3OC)N(C)[C@H]3[C@@](O)(C(=O)OC)[C@H](OC(C)=O)[C@]5(CC)C=CCN6CC[C@]43[C@@H]65)C2)C1` as the molecule, how does the Potency read?
Answer: The Potency was “inactive”.

Question: For `CC1=CC(=O)c2ccccc2C1=O`, which Potency is on record?
Answer: Its Potency is 24.5 µM (active).

Question: With `O=C(O)CP(=O)(O)O` as the molecule, how does the “activity, negative = cytotoxic” value read?
Answer: The value was 9.53%.

Question: With `c1cnc2cc3c(cc2n1)C1CNCC3C1` as the molecule, how does the “activity, negative = cytotoxic” value read?
Answer: Its value is 11.5%.

Question: Which Potency does the source give for `O=Nc1ccc(Nc2ccccc2)cc1` here?
Answer: The Potency was “inactive”.

Question: For `Cc1ccc(S(=O)(=O)Oc2ccc(N=Nc3ccc(-c4ccc(N=Nc5c(O)ccc6cc(S(=O)(=O)O)cc(S(=O)(=O)O)c56)c(C)c4)cc3C)cc2)cc1`, which Potency is on record?
Answer: Its Potency is “inactive”.

Question: Which “activity, negative = cytotoxic” value does the source give for `CC(C)(C)NC(=O)[C@@H]1CN(Cc2cccnc2)CCN1C[C@@H](O)C[C@@H](Cc1ccccc1)C(=O)N[C@H]1c2ccccc2C[C@H]1O` here?
Answer: Its value is -3.56%.

Question: For `CCCN[C@H]1CCc2nc(N)sc2C1`, which “activity, negative = cytotoxic” value is on record?
Answer: Its value is 5.2%.

Question: For `CO[Si](OC)(OC)c1ccccc1`, which “activity, negative = cytotoxic” value is on record?
Answer: Its value is -0.256%.
